This passage reports inhibition results from ChEMBL document CHEMBL1961873, “Compounds: GSK PKIS; Assays: Nanosyn kinase panel” (2012).

Experiment [1] concerns Tyrosine-protein kinase ABL1 (Homo sapiens), P00519 [T315I]. Conditions: at 1 µM.
Experiment [2] relates to Tyrosine-protein kinase ABL1 (Homo sapiens), P00519 [Y253F]. Conditions: at 0.1 µM.
For experiment [3] the test system is unchanged. Conditions: at 1 µM.
Experiment [4] deals with Tyrosine-protein kinase ABL1 (Homo sapiens) (UniProt P00519). Conditions: at 0.1 µM.
The target is the same in experiment [5]. Conditions: at 1 µM.
Experiment [6] concerns the target ALK tyrosine kinase receptor (Homo sapiens) (UniProt Q9UM73). Conditions: at 0.1 µM.
Experiment [7] shares this target. The settings on record: at 1 µM.
Experiment [8] addresses Tyrosine-protein kinase ABL2 (Homo sapiens) (UniProt P42684). The settings on record: at 0.1 µM.
Experiment [9] has the same target. The settings on record: at 1 µM.
Experiment [10] deals with Tyrosine-protein kinase receptor UFO (Homo sapiens) (UniProt P30530). The settings on record: at 0.1 µM.
For experiment [11] the target is unchanged. The settings on record: at 1 µM.
Experiment [12] concerns the target Tyrosine-protein kinase Blk (Homo sapiens) (UniProt P51451). The settings on record: at 0.1 µM.
The target is the same in experiment [13]. The settings on record: at 1 µM.
Experiment [14] concerns the target T1, Cytoplasmic tyrosine-protein kinase BMX (Homo sapiens) (UniProt P51813).
T1 sequence (whole entry): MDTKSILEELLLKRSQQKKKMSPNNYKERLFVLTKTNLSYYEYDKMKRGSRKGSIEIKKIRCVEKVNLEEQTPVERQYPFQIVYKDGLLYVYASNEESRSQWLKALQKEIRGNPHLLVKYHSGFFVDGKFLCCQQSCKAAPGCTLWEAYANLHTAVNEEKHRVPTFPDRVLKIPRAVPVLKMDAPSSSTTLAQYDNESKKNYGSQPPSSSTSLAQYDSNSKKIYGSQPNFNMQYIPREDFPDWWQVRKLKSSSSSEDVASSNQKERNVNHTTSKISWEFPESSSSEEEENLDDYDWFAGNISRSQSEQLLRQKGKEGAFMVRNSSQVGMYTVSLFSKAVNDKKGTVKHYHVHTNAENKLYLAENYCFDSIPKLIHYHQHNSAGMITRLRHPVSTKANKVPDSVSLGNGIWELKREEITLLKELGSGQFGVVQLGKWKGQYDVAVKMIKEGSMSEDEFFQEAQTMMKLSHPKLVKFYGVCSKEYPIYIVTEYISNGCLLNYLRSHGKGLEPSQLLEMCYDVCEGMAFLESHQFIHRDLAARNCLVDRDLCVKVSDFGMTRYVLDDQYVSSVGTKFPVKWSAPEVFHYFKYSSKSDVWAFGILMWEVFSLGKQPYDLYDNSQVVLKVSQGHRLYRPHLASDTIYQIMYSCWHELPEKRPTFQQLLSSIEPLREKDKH
The settings on record: at 0.1 µM.

Experiment [15] deals with T1, Cytoplasmic tyrosine-protein kinase BMX (Homo sapiens). Conditions: at 1 µM.
Experiment [16] deals with Protein-tyrosine kinase 6 (Homo sapiens) (UniProt Q13882). The settings on record: at 0.1 µM.
Experiment [17] has the same target. The settings on record: at 1 µM.
For experiment [18], the target named is Tyrosine-protein kinase BTK (Homo sapiens) (UniProt Q06187). The settings on record: at 0.1 µM.
The target is the same in experiment [19]. The settings on record: at 1 µM.
Experiment [20] has as its target Tyrosine-protein kinase CSK (Homo sapiens) (UniProt P41240). Conditions: at 0.1 µM.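 Note: value given is the averaged percent inhibition of CSK kinase activity, from the GSK PKIS kinase inhibitor set screening panel.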

Sequence of Tyrosine-protein kinase ABL2 (Homo sapiens) (P42684 whole entry): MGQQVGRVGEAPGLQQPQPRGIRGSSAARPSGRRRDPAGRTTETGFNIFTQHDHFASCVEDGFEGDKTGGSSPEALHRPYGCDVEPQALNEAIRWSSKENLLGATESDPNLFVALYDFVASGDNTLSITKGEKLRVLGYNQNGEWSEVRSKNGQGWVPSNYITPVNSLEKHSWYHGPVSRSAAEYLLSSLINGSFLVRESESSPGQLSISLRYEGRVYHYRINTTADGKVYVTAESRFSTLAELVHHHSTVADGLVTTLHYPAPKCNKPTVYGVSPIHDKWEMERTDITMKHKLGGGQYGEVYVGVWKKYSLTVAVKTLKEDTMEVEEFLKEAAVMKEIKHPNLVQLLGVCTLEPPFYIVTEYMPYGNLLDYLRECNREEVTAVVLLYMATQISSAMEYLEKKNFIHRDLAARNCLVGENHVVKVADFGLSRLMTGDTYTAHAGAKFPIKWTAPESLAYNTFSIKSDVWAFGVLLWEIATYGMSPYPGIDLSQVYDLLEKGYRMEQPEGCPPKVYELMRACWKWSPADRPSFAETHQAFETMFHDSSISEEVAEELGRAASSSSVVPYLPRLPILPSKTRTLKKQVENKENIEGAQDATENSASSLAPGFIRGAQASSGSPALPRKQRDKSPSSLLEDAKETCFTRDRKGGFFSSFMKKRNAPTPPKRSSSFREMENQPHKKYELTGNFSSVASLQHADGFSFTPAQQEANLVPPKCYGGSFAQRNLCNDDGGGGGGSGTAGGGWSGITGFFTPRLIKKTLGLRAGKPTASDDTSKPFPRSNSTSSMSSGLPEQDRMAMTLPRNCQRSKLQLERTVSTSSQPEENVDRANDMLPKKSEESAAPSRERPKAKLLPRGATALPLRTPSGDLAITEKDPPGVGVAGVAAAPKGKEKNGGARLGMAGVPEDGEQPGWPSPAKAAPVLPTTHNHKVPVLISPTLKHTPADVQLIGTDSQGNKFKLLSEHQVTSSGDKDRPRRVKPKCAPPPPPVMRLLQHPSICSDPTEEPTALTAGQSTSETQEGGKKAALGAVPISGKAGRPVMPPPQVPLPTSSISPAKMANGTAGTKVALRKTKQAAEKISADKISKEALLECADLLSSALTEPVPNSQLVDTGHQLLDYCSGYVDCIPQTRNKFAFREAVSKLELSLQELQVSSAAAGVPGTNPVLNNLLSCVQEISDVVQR
Sequence of Tyrosine-protein kinase Blk (Homo sapiens) (P51451 2-505 limits assumed): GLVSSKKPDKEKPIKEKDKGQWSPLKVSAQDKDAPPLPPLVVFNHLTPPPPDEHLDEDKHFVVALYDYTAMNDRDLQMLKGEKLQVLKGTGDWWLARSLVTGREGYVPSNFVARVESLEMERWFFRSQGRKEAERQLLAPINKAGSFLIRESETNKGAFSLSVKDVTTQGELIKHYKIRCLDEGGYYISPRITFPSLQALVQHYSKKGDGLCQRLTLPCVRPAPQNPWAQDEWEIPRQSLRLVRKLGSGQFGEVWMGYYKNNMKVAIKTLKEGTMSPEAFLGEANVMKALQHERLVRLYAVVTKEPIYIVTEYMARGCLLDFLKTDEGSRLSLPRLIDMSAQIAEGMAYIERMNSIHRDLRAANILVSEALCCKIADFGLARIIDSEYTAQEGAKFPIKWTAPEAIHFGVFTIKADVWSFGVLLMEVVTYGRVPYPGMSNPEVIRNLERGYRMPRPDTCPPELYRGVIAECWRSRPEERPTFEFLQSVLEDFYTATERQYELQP
Sequence of Tyrosine-protein kinase BTK (Homo sapiens) (Q06187 whole entry): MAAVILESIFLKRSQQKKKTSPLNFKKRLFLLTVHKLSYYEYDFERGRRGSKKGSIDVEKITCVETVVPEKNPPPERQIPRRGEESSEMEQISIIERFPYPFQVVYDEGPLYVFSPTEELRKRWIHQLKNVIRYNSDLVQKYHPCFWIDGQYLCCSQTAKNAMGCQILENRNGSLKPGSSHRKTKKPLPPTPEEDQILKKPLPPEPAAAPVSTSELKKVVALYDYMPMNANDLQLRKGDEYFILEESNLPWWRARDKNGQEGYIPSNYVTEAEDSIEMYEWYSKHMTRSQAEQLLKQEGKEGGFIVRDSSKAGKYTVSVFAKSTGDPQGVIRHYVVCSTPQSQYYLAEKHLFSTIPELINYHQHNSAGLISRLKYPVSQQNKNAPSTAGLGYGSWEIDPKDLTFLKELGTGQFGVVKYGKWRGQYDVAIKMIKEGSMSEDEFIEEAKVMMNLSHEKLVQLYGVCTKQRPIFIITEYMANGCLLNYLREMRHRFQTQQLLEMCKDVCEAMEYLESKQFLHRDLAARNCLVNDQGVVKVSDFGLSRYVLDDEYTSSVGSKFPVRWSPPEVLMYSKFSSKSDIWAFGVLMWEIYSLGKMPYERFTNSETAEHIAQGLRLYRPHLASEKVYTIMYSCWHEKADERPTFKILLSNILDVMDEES
Sequence of ALK tyrosine kinase receptor (Homo sapiens) (Q9UM73 19-1620 limits assumed): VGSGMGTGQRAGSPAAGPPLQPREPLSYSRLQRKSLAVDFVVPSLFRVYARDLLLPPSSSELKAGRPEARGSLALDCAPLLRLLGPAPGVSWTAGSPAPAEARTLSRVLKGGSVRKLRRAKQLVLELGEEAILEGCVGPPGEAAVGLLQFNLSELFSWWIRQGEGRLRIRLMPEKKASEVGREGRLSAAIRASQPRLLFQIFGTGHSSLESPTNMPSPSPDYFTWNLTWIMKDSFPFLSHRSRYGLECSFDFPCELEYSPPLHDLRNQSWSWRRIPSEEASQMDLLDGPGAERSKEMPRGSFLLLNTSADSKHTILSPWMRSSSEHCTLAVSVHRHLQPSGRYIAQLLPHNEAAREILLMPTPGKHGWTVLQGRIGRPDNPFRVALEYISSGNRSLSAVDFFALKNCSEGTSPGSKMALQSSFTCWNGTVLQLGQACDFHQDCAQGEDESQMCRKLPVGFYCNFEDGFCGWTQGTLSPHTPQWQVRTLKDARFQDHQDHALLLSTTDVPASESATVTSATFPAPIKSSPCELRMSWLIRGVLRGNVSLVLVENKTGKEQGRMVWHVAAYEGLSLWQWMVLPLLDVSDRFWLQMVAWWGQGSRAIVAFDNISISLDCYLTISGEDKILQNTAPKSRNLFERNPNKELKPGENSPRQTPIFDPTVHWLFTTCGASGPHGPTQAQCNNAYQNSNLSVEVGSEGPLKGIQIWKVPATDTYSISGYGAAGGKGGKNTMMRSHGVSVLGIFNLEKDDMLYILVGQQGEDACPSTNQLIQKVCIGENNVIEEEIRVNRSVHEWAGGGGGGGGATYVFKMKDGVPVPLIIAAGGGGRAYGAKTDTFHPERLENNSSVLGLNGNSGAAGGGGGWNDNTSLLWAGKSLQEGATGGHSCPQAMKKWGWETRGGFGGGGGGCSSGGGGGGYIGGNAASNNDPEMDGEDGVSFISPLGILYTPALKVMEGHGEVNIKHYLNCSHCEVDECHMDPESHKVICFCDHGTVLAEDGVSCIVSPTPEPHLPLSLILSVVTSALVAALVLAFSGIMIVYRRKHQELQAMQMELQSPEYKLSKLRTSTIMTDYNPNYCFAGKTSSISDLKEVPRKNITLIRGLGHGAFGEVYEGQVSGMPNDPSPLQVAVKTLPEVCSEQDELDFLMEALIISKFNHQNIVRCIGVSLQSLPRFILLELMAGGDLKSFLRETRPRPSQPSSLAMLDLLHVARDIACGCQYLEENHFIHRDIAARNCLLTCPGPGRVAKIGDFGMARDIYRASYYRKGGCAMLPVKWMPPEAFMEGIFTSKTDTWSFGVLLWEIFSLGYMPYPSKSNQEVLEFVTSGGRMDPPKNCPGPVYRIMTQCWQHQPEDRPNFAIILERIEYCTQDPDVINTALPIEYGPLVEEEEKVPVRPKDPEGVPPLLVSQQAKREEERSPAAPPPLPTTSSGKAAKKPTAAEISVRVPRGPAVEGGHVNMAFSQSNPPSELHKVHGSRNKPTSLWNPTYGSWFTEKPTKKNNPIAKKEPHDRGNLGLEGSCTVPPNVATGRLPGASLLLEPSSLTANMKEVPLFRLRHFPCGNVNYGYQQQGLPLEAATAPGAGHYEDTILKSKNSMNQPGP
Sequence of Tyrosine-protein kinase receptor UFO (Homo sapiens) (P30530 whole entry): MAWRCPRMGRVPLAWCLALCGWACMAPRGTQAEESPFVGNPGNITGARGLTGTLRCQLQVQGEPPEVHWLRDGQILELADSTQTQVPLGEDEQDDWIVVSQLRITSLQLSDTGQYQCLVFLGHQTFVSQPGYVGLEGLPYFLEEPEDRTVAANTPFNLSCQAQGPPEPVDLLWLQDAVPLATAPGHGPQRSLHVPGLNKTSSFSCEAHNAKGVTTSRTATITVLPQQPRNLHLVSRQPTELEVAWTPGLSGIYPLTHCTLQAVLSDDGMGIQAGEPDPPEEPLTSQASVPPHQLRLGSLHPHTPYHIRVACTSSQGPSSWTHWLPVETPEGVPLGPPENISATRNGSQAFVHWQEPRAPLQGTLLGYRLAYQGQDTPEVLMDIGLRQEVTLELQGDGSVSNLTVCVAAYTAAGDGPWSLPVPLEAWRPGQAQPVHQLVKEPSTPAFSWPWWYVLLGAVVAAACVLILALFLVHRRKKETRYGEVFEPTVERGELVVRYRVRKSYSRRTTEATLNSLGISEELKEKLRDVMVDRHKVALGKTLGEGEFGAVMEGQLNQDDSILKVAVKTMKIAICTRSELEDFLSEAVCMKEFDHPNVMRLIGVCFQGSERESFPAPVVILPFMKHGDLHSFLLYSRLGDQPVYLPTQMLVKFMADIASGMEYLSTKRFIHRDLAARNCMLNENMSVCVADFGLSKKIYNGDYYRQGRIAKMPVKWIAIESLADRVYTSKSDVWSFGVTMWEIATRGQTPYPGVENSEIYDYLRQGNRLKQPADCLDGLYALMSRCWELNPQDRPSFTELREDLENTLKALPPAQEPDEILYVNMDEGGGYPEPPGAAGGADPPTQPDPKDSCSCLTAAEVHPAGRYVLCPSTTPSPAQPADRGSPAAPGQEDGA

For `COc1cc(/C=N/Nc2ncnc3[nH]ncc23)ccc1O`, the inhibition in [1] stood at 47.4%; in experiment [2] it was 52.5%; in experiment [3], 87.3%; in experiment [4], 35.1%; in [5], 78.9%; in [6], 1.72%. For the same compound, the inhibition was 8.84% in experiment [7]; 15.6% in experiment [8]; 65.7% in experiment [9]; -3.29% in [10]; -3.87% in experiment [11]; 9.75% in experiment [12]. Moreover, the inhibition in [13] came out at 59.7%; in experiment [14], 2.08%; in experiment [15], 32.4%; in experiment [16], 5.52%; in [17], 30.3%; in experiment [18], 1.57%. Further, the inhibition in [19] turned out to be 7.64%; in experiment [20], 7.17%.
Turning to `CS(=O)(=O)CCNCc1coc(-c2ccc3ncnc(Nc4ccc(OCc5ccccc5)cc4)c3c2)c1`, the inhibition in experiment [1] was 4.02%; in [2], 3.03%; in [3], 2.89%; in experiment [4], 4.85%; in [5], 7.39%; in [6], 2.87%. In addition, the inhibition in experiment [7] is 9.68%; in [8] it was 3.06%; in [9], 4.08%; in [10] it was -2.71%; in experiment [11] it was 0.06%; in experiment [12] it was 2.9%. The inhibition in experiment [13] was 11.5%; in experiment [14], 4.64%; in [15], 6.49%; in experiment [16], -1.1%; in experiment [17], 10.9%; in experiment [18], -0.04%. The inhibition in experiment [19] is 2.66%; in experiment [20], 0.42%.
On to `Fc1cccc(COc2ccc(Nc3ncnc4sc(-c5ccco5)cc34)cc2Cl)c1`, for which the inhibition stood at 2.74% in [1]; 3.33% in experiment [2]; 3.8% in experiment [3]; 4.81% in experiment [4]; 8.56% in experiment [5]; 3.35% in experiment [6]. For the same compound, the inhibition in experiment [7] was 4.37%; in experiment [8], 4.36%; in experiment [9], 7.39%; in experiment [10], -6.97%; in experiment [11], -6.25%; in experiment [12], 4%. Also, the inhibition in experiment [13] was 3.74%; in [14] it was 2.98%; in experiment [15], 2.36%; in [16], 3.39%; in [17], 3.91%; in [18], -1.13%. Besides, the inhibition in experiment [19] is 1.35%; in experiment [20] it was -0.1%.
Turning to `CN(C)CCOc1ccc(-c2nc(-c3ccncc3)c(-c3ccc4c(c3)CC/C4=N\O)[nH]2)cc1`, the inhibition in experiment [1] was 41.9%; in experiment [2], 10.2%; in experiment [3], 40.1%; in experiment [4], 6.41%; in experiment [5] it was 40.7%; in experiment [6], 2.17%. The inhibition in experiment [7] is 8.67%; in experiment [8], 4.57%; in experiment [9], 19.4%; in [10] it was -2.86%; in [11], -4.92%; in experiment [12], 2.07%. Moreover, the inhibition worked out at 6.18% in [13]; 2.12% in [14]; 3.36% in [15]; 4.89% in experiment [16]; 12.4% in experiment [17]; 0.76% in [18]. Further, the inhibition in [19] came to 1.19%; in experiment [20] it was 6.25%.
Regarding `c1cc(-c2cnn3nc(N4CCOCC4)ccc23)nc(NC2CC2)n1`, the inhibition in [1] was 2.55%; in experiment [2], 3.63%; in experiment [3], 6.41%; in [4], 3.71%; in experiment [5] it was 13.7%; in [6], 2.05%. The inhibition in experiment [7] was 9.86%; in experiment [8], 3.73%; in experiment [9], 9.11%; in experiment [10], -3.58%; in experiment [11] it was -5.65%; in experiment [12], 2.34%. Moreover, the inhibition in [13] was determined as 7.51%; in experiment [14] it was 0.89%; in experiment [15], 2.31%; in experiment [16], 6.35%; in experiment [17], 7.89%; in experiment [18], 1.63%. For the same compound, the values for the inhibition in experiment [19] and in experiment [20] were 2.33% and 10.8%, respectively.
For `COC(=O)Nc1nc2ccc(S(=O)(=O)c3ccc(NC(=O)Nc4cc(C(F)(F)F)ccc4F)cc3)cc2[nH]1`, the inhibition in experiment [1] worked out at 1.15%; in experiment [2], 0.34%; in experiment [3] it was 1.69%; in experiment [4] it was 3.92%; in [5], 9.87%; in experiment [6], 2.66%. Besides, the inhibition in experiment [7] was 3.54%; in experiment [8], 5.17%; in [9], 6.34%; in experiment [10] it was -5.56%; in experiment [11], -1.71%; in [12], 1.71%. Also, the inhibition in experiment [13] was 3.18%; in [14] it was 6.6%; in [15], 5.12%; in experiment [16], 2.94%; in [17], 2.51%; in experiment [18] it was 1.86%. Also, the inhibition amounted to 0.94% in experiment [19] and 2.8% in [20].
As for `COc1cc(Nc2nccc(Nc3ccc4c(C)n[nH]c4c3)n2)cc(OC)c1OC`, the inhibition in experiment [1] came to 14.3%; in experiment [2], 37.6%; in experiment [3], 83.6%; in [4] it was 20.3%; in experiment [5], 69.7%; in [6], 5.55%. For the same compound, the inhibition was 39.3% in experiment [7]; 18.4% in [8]; 69.9% in experiment [9]; 0.91% in experiment [10]; 1.16% in [11]; 12.7% in experiment [12]. In addition, the inhibition was determined as 69.3% in experiment [13]; 17.5% in experiment [14]; 64.8% in experiment [15]; 11.1% in experiment [16]; 55.4% in experiment [17]; 7.82% in experiment [18]. Besides, the values for the inhibition in [19] and in experiment [20] were 34.9% and 21%, respectively.

The inhibition is the drop in the measured response relative to a control, in per cent.
